The sample as a whole holds a higher share of hits than the screen did.
APE1 inh – blocks human APE1 abasic DNA cleavage; recombinant APE1, TAMRA/BHQ-2 abasic DNA cleavage fluorescence; Potency, µM (doses to about 65.8 µM), actives largely listed as inhibitors; 350,000 tested, 0.35% active; note: nearly all actives have a fitted effect of over 55% in size
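0.75 nM APE1 + cpd, 15 min RT; start w/ 50 nM TAMRA/BHQ-2 THF-abasic dsDNA; kinetic fluor 525/598 nm ×3 reads @60 s; Δ(read3−read1); normalized to DMSO and NSC13755 control wells.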
RECQ1 helicase – blocks DNA unwinding by human RECQ1 | P46063 | RECQ1 DNA unwinding, red fluorescence kinetic read | Potency, µM (series often up to 57.3 µM), most hits filed as inhibitors | 240,000 tested, 0.54% active; note: nearly all actives have a fitted effect of over 30% in size
Target sequence (P46063 whole entry, looked up): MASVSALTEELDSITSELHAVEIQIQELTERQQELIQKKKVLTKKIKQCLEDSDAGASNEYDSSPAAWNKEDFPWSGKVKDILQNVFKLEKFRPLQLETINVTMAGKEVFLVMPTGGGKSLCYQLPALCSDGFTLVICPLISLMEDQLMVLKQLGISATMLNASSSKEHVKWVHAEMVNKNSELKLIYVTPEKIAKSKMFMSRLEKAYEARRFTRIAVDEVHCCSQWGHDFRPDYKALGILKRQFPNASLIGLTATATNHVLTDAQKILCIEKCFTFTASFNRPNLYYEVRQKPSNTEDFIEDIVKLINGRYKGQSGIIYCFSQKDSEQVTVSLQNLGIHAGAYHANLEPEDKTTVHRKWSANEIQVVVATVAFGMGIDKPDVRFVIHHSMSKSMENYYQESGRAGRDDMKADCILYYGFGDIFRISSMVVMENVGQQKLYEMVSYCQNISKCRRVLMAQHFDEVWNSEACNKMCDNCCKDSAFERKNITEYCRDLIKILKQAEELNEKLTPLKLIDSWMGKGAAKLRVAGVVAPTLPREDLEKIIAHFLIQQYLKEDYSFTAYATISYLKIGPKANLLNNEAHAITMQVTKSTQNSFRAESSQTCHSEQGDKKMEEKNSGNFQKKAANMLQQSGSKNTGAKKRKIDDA
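RECQ1T1 50 nM; forked duplex (20 bp + 30-nt ss tails) 200 nM, ATP 2 mM final; pH 8.0, 2 mM MgCl2, 2.5 ug/ml poly(dI-dC); 15 min compound preincubation; discontinuous kinetic read over 2 h at RT.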
L3MBTL1 inh – blocks human L3MBTL1. Q9Y468. AlphaScreen L3MBTL1–H3K9me1 peptide binding. Potency, µM (titrated, usually from 57.1 µM), usual class: inhibitors. 230,000 tested, 0.66% active; note: nearly all actives have a fitted effect of over 60% in size
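Read-out is AlphaScreen signal from streptavidin donor and nickel chelate acceptor beads (10 ug/mL final each) bridging L3MBTL1 (50 nM) and biotinylated K9-monomethylated H3(1-15) peptide (75 nM), after 30 min compound exposure at room temperature.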
KDM4E inh – JMJD2E (human) inhibition | JMJD2E catalytic domain, FDH-coupled NADH fluorescence (FDH is formaldehyde dehydrogenase) | Potency, µM (top dose mostly 57.1 µM), hits mostly inhibitors | 230,000 tested, 1.6% active | AID 2147; active = well fitted inhibition curve with a large enough effect, not every such curve was filed as active; inconclusive = small, poorly fitted or top-dose-only effect, or another doubt; inactive = no such curve, though single readings can be large or run the other way; note: nearly all actives have a fitted effect of over 50% in size
BLM helicase inh – Bloom syndrome helicase (human) inhibition; P54132; recombinant BLM DNA unwinding, fluorescence dequenching; Potency, µM (highest dose often 56.1 µM), actives largely listed as inhibitors; 350,000 tested, 0.2% active; note: nearly all actives have a fitted effect of over 35% in size
Of the large screens only hits and unclear results are named; the others gave an inactive call; ! = a repeat was not active. Unless noted, calls come from the whole dose curve; as a rule, active = well fitted curve in the direction sought with a large enough effect; inconclusive = small, poorly fitted or top-dose-only effect, or another doubt; inactive = no such curve, though single readings can be large; an effect the other way counts as inactive or inconclusive.

O=C(Nc1ccnn1C1CCN(Cc2ccc3nonc3c2)CC1)c1cccc(F)c1	none (no result: RECQ1 helicase, L3MBTL1 inh, KDM4E inh)
Cc1cc(C(=O)N/N=C/c2cc(Cl)cc([N+](=O)[O-])c2O)n[nH]1	KDM4E inh 18µM
COc1ccc(C(=O)c2cn(CC(=O)Nc3ccc4c(c3)OCCO4)c3ccc(OC)cc3c2=O)cc1	BLM helicase inh 10µM (no result: APE1 inh, RECQ1 helicase, L3MBTL1 inh, KDM4E inh)
O=C1NC(=S)N/C1=C/c1cccn1-c1ccc([N+](=O)[O-])cc1	APE1 inh inconclusive, RECQ1 helicase 28µM, L3MBTL1 inh inconclusive
O=C(c1ccccc1SCc1ccc(F)cc1)N1CCOCC1	none
CC(C(=O)Nc1ccc(C(=O)O)c(O)c1)N1C(=O)/C(=C\c2ccco2)SC1=S (centres undefined)	APE1 inh 21µM (no result: RECQ1 helicase, L3MBTL1 inh, KDM4E inh)
O=C(N/N=C/c1ccccn1)c1cc(-c2ccccc2)nc2ccccc12	KDM4E inh 25µM
Cc1cc(C)c2ccc(N)nc2c1O	KDM4E inh 25µM
COc1cccc(C(=O)Nc2ccccc2C(=O)OCc2cc(=O)n3nc(C)sc3n2)c1	none (no result: APE1 inh, RECQ1 helicase, L3MBTL1 inh, KDM4E inh)
C=CC(C1=CC(=O)C(OC)=CC1=O)c1ccc(OC)cc1 (centres undefined)	KDM4E inh inconclusive (no result: L3MBTL1 inh)
O=C(N/N=C/c1ccccn1)c1cc(C2CC2)nc2ccccc12	none (no result: RECQ1 helicase, L3MBTL1 inh, KDM4E inh)
COc1ccc(OC)c(C2=C/C(=C/c3ccccn3)C(=O)O2)c1	RECQ1 helicase inconclusive, KDM4E inh 25µM (no result: L3MBTL1 inh)
CN(C)c1ccc(NC(=O)CSc2nnc(-c3ccco3)c(-c3ccco3)n2)cc1	none (no result: RECQ1 helicase, L3MBTL1 inh, KDM4E inh)
COc1cc2c(-c3ccc(O)cc3)nc3c(c(C)nn3-c3ccccc3)c2cc1OC	KDM4E inh inconclusive, BLM helicase inh 14µM
O=S(=O)(Nc1ccc(S(=O)(=O)Nc2nccs2)cc1)c1ccc2c(c1)OCCO2	none (no result: L3MBTL1 inh)
O=C(N/N=C/c1ccc[nH]1)c1ccc(COc2cccc3cccnc23)cc1	none
O=C(N/N=C/c1cc(Cl)cc([N+](=O)[O-])c1O)c1cc(-c2ccccn2)nc2ccccc12	KDM4E inh 22µM (no result: L3MBTL1 inh)
CC(C)c1ccc(N2C(=O)CC(Sc3ncn[nH]3)C2=O)cc1 (centres undefined)	KDM4E inh 1.6µM (no result: L3MBTL1 inh)
CC(=O)c1c(C(C)=O)c(C)n(-c2ccc(C(=O)O)cc2)c1C	none
O=[N+]([O-])c1ccc(N/N=C/c2cccc(O)c2O)c(S(=O)(=O)N2CCOCC2)c1	KDM4E inh 14µM
COc1ccc(C2C(C#N)=C(N)Oc3c2oc(CO)cc3=O)cc1 (centres undefined)	KDM4E inh inconclusive (no result: L3MBTL1 inh)
CNCc1ccccc1Sc1ccc(O)c(O)c1	APE1 inh 32µM, RECQ1 helicase inconclusive, L3MBTL1 inh inconclusive, KDM4E inh 14µM
C[n+]1cccc2cccc([O-])c21	RECQ1 helicase inconclusive, L3MBTL1 inh 28µM, KDM4E inh 16µM, BLM helicase inh 25µM
O=C(O)c1cc(N=Nc2ccc(-c3ccc(N=Nc4ccc(O)c(C(=O)O)c4)cc3)cc2)ccc1O	APE1 inh 8.9µM, RECQ1 helicase 20µM, BLM helicase inh 18µM (no result: L3MBTL1 inh, KDM4E inh)
COc1cc([N+](=O)[O-])cc(/C=N/NC(=O)c2cc(-c3ccccc3)nc3ccccc23)c1O	KDM4E inh 22µM
COc1ccc(NC(=O)C/C(C)=N/NC(=O)C2CCCCC2)c([N+](=O)[O-])c1	none (no result: RECQ1 helicase, L3MBTL1 inh, KDM4E inh)
COC(=O)CCCC1=CC2=C(c3ccccc3)C(=O)C(C)(OC(=O)C3CCCC3)C(=O)C2=CN1CC(C)C (centres undefined)	KDM4E inh 18µM! (no result: L3MBTL1 inh)
Cc1ccc2oc3c(c(=O)c2c1)C(c1ccc(F)cc1)N(CCCN1CCOCC1)C3=O (centres undefined)	KDM4E inh inconclusive (no result: L3MBTL1 inh)
COC(=O)CC1=C(C(=O)OC)C(c2cccs2)C(C#N)=C(N)O1 (centres undefined)	KDM4E inh 22µM
O=C(/C=C/c1cccs1)Nc1scc(-c2ccccc2)c1C(=O)O	APE1 inh inconclusive, KDM4E inh 5µM, BLM helicase inh inconclusive (no result: L3MBTL1 inh)
O=C(CN(C(=O)CNC(=O)c1ccco1)c1ccc(F)c(Cl)c1)NC1CCCCC1	none (no result: RECQ1 helicase, L3MBTL1 inh, KDM4E inh)
COc1cccc2c1C(=O)c1c(O)c3c(c(O)c1C2=O)C[C@](O)(C(C)=O)C[C@H]3O[C@@H]1C[C@@H](N)[C@@H](O)[C@@H](C)O1	APE1 inh 21µM (no result: RECQ1 helicase, KDM4E inh, BLM helicase inh)
COc1ccccc1NC1C=CS(=O)(=O)C1 (centres undefined)	none
COc1ccc(OC)c2sc(N(CCCN(C)C)C(=O)c3ccc(S(=O)(=O)N4CCc5ccccc5C4)cc3)nc12	APE1 inh 30µM (no result: RECQ1 helicase, KDM4E inh, BLM helicase inh)
O=C(Sc1cccc2cccnc12)c1ccc(F)cc1	L3MBTL1 inh 4.5µM, KDM4E inh inconclusive
COc1cc([N+](=O)[O-])cc(/C=N/NC(=O)c2cc(C)nc3ccccc23)c1O	L3MBTL1 inh inconclusive, KDM4E inh 25µM
CCCCn1c(C)cc2c(c1=O)C1O[C@](c3ccc(OC)cc3)(Cc3cc(OC)c(OC)cc31)O2	APE1 inh 4.3µM (no result: RECQ1 helicase, L3MBTL1 inh, KDM4E inh)
Cc1cc(S(=O)(=O)N2CCOCC2)ccc1OCC(=O)Nc1ccccc1C(F)(F)F	none (no result: RECQ1 helicase, L3MBTL1 inh, KDM4E inh)
CCN(CC)c1ccc(/C=N/NC(=O)c2ccco2)c(O)c1	APE1 inh inconclusive, KDM4E inh 14µM
O=C(NCCCN1CCc2ccccc2C1)C1CCN(S(=O)(=O)N2CCC3(CC2)OCCO3)CC1	none (no result: L3MBTL1 inh)
CC(C)NC(=O)C1CCN(C(=O)c2cnn(-c3ccccc3)c2-n2cccc2)CC1	none (no result: APE1 inh, RECQ1 helicase, L3MBTL1 inh, KDM4E inh)
Cc1oc(-c2ccc(Cl)cc2)cc1-c1nn2c(-c3ccco3)nnc2s1	APE1 inh inconclusive, RECQ1 helicase 32µM
Cc1cc(C)c(S(=O)(=O)Nc2cc(SCC(=O)O)c(O)c3ccccc23)cc1C	APE1 inh inconclusive, L3MBTL1 inh inconclusive, KDM4E inh 28µM, BLM helicase inh 16µM
CC1(C)CC(=O)C(C2C3=C(CC(C)(C)CC3=O)Oc3ccc4ccccc4c32)C(=O)C1 (centres undefined)	none
CC(=O)Nc1ccc(S(=O)(=O)Nc2nc3nc(-c4ccccc4)cc(-c4ccccc4)n3n2)cc1	none (no result: RECQ1 helicase, L3MBTL1 inh, KDM4E inh)
COc1ccc(CNCC(O)(c2ccc(F)cc2)c2ccc(F)cc2)cc1OC	none (no result: RECQ1 helicase, L3MBTL1 inh, KDM4E inh)
COc1cccc(/C=N/NC(=O)c2ccc([N+](=O)[O-])cc2Cl)c1O	KDM4E inh 14µM
Cc1cc(C(=O)COc2cccc3cccnc23)c(C)n1C	L3MBTL1 inh 11µM
COc1ccc(N2C(=O)CC(Sc3ncn[nH]3)C2=O)c(OC)c1 (centres undefined)	KDM4E inh 2.8µM
C/C(=N\NC(=O)c1cc(C)nc2ccccc12)c1ccncc1	none (no result: RECQ1 helicase, L3MBTL1 inh, KDM4E inh)
Cc1cccc(C(=O)NNC(=O)c2cc3cc4ccccc4nc3s2)c1	none
COC(=O)CCCC1=CC2=C(c3ccccc3)C(=O)C(C)(OC(=O)C3CCCC3)C(=O)C2=CN1CC1CC1 (centres undefined)	KDM4E inh 11µM! (no result: L3MBTL1 inh)
COc1ccc([C@H]2CC(=O)C=C(c3ccccc3-c3ccccc3)C2)cc1	none (no result: RECQ1 helicase, KDM4E inh, BLM helicase inh)
COc1ccc(-c2c(C)c3cc(O)ccc3oc2=O)cc1	none (no result: RECQ1 helicase, L3MBTL1 inh, KDM4E inh)
Cn1c(=O)n(CCCc2ccccc2)c(=O)c2c1nc1n2CCN1c1ccc(F)cc1	none (no result: APE1 inh, RECQ1 helicase, L3MBTL1 inh, KDM4E inh)

Assay outcomes from PubChem.
